Test results published in PubChem BioAssay (NCI).
Compounds without any hit were thinned out: in the full panel of roughly 83,000, 20% have a hit.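 Plates (96-well) were seeded with cells, treated with compound at one concentration, and incubated for 48 hours before percent growth was determined.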 Activity calls are given as the source filed them. The calls were made as follows: active = growth percent below 10; inactive = the rest.

Tests used:
Experiment in all cases: NCI-60 one-dose screen, 48 h (100 = growth as untreated, 0 = no growth, -100 = all killed)
Conditions in all cases: 10 µM unless noted
[1] = system: NCI-H226 lung
[2] = system: NCI-H322M lung
[3] = system: HOP-62 NSCLC
[4] = system: NCI-H460 lung
[5] = system: HOP-92 NSCLC
[6] = system: NCI-H522 lung
[7] = system: A549/ATCC NSCLC
[8] = system: 786-0 renal
[9] = system: COLO 205 colon

Measured: growth

O=S(=O)(Nc1cccc(Cl)c1)c1ccc(-c2cnc(C3CC3)o2)cc1
inactive: [1] 40.9% | [2] 48.1% | [3] 31.9% | [4] 16.5% | [5] 20.5% | [7] 38.4% | [8] 28.4%
active: [6] -1.89% | [9] 0.342%

Cc1ccc(S(=O)(=O)n2cc(CNc3ccc(N4CCOCC4=O)cc3)c3ccccc32)cc1
inactive: [1] 92.4% | [2] 100% | [3] 84.6% | [4] 99.8% | [5] 38.6% | [7] 103% | [8] 92.3% | [9] 85.1%
active: [6] -10.5%

O=C(Nc1ccccc1-c1nc2ccccc2c(=O)[nH]1)c1cc2ccccc2[nH]1
inactive: [1] 72.2% | [2] 84.2% | [3] 71.6% | [4] 93.2% | [5] 68.7% | [6] 78.8% | [7] 87.6% | [8] 98.1% | [9] 103%
